Reference: PubChem BioAssay (NCATS)

Assay: High-throughput drug toxicity screening in the BPDCN cell line Gen2.2 (AID 1224824)
Details: Gen2.2 BPDCN cells; at 45.8 µM (top of the series) unless noted
Excerpt: Blastic plasmacytoid dendritic cell neoplasm (BPDCN) is a rare, aggressive and largely incurable hematologic malignancy originating from plasmacytoid dendritic cells (pDCs). Although an initial response to chemotherapy is common, BPDCN prognosis is extremely poor and most patients relapse with drug-resistant disease leading to a median overall survival of ~1 year after diagnosis. To explore novel potential therapeutic strategies in BPDCN, we performed a high-throughput drug toxicity screening in BPDCN cell liens, using of a library of 1,912 small molecules, enriched for compounds that are either approved or in early stages of development for cancer therapy.
A total of 500 exponentially growing Gen2.2 cells were seeded per well in 5 uL of media (RPMI + Glutamine, without phenol red plus10% FBS and 1X Pen/Strep) into 1536-well solid white high base tissue culture treated Greiner One Bio Plates (789173-F), using a multidrop combi dispenser and a small sterile cassette. Compounds and controls totaling 23nL per well (negative control DMSO and positive control 9.2 uM Bortezomib-final) were immediately added to the plates using a 1536 head pin tool from Kalypsys. The plates were then covered with stainless steel gasket lids from Kalypsys and incubated for 48 hours at 37C under 95% relative humidity with 5% CO2. After 48 hours, the plates were removed and allowed to reach room temperature before 3 uL of Cell Titer Glo reagent (Promega) were added using an Aurora Flying Reagent Dispenser Bioraptor. The plates were then spun at 1000 rpms to remove bubbles and incubated for 15 minutes at room temperature before reading on a ViewLux using a luminescent filter with a 10 second exposure. The relative luciferase units were used to calculated percent activity using DMSO as 100% and Bortezomib as 0%.

| Compound | cell viability, % of control (lower = more cytotoxic) |
| --- | --- |
| CCc1c2c(nc3ccc(O)cc13)-c1cc3c(c(=O)n1C2)COC(=O)[C@]3(O)CC | 6.79% |
| CCOc1ccccc1OCCNC(C)Cc1ccc(OC)c(S(N)(=O)=O)c1 (stereo not given) | 122% |
| COc1c(OCCCN2CCOCC2)ccc2c3n(c(=NC(=O)c4cnc(N)nc4)nc12)CCN3 | 37.7% [at 23.2 µM] |
| Cc1cc(N2CCOCC2)cc2[nH]c(-c3c(NC[C@@H](O)c4cccc(Cl)c4)cc[nH]c3=O)nc12 | 25% |
| Cn1c(CNc2ccc(C(=N)N)cc2)nc2cc(C(=O)N(CCC(=O)O)c3ccccn3)ccc21 | 125% [at 23.2 µM] |
| CN(C)Cc1c(C(=O)NCCOc2ccc(C(=O)NO)cc2)oc2ccccc12 | 38.7% |
| CCOC(=O)C1=C(C)NC2=C(C(=O)CC(C)(C)C2)C1c1ccc(-c2ccccc2)cc1 (stereo not given) | 5.24% |
| Nc1cccc(-c2cc3c(Oc4cccc(O)c4)ncnc3[nH]2)c1 | 115% |
| C=CC(=O)Nc1cc2c(Nc3ccc(F)c(Cl)c3)ncnc2cc1C#CC(C)(C)N1CCN(C)CC1 | 6.93% |
| CCN(CC)CCCCNc1ncc2cc(-c3cc(OC)cc(OC)c3)c(NC(=O)NC(C)(C)C)nc2n1 | 4.8% |
| COc1cc(C(=O)NS(=O)(=O)c2ccccc2C)ccc1Cc1cn(C)c2ccc(NC(=O)OC3CCCC3)cc12 | 13% |
| CC(C)c1ccccc1Cc1cc(C(=O)Nc2ccc(S(=O)(=O)c3ccccc3C(C)(C)C)cc2)c(O)c(O)c1O | 20.8% |
| Cc1c(NC(=O)OC[C@@H]2COCCN2)cn2ncnc(Nc3ccc4c(cnn4Cc4cccc(F)c4)c3)c12 | 285% |
| CCC1=C[C@@H]2CN(C1)Cc1c([nH]c3ccccc13)[C@@](C(=O)OC)(c1cc3c(cc1OC)N(C)[C@@H]1[C@@](O)(C(=O)OC)[C@H](OC(C)=O)[C@]4(CC)C=CCN5CC[C@]31[C@@H]54)C2 | 28.9% |
| CN(c1ncccc1CNc1nc(Nc2ccc3c(c2)CC(=O)N3)ncc1C(F)(F)F)S(C)(=O)=O | 12.1% |
| CNC(=O)c1ccc(-c2cnc3ncc(Cc4ccc5ncccc5c4)n3n2)cc1F | 48.9% |
| COc1cc(C(C)C)c2c(c1)S(=O)(=O)N(COc1cc(=O)n3cccc(OCCN4CCCCC4)c3n1)C2=O | 3.67% |
| Cc1cc(Nc2cc(CN3CCOCC3)c3nc(C)c(Cc4ccc(Cl)cc4F)n3n2)n[nH]1 | 4.25% |
| Cn1c2cc(S(C)=O)sc2c2cnn(Cc3cccc(N)c3)c(=O)c21 (stereo not given) | 123% |
| COC(=O)C1=C(C)NC(C)=C(C(=O)OCCN2CCN(C(c3ccccc3)c3ccccc3)CC2)C1c1cccc([N+](=O)[O-])c1 (stereo not given) | 126% |

| Compound | cell viability, % of control (lower = more cytotoxic) |
| --- | --- |
| Cc1[nH]nc2ccc(-c3cncc(OC[C@@H](N)Cc4ccccc4)c3)cc12 | 7.91% |
| Cc1cc(Nc2nc(N[C@@H](C)c3ccc(F)cc3)c(C#N)cc2F)n[nH]1 | 218% |
| COCCOc1ccc2c(c1)ncn2-c1ccc2cccc(N3CCC(N)CC3)c2n1 | 3.06% |
| CN(C)CC=CC(=O)Nc1cc2c(Nc3ccc(F)c(Cl)c3)ncnc2cc1O[C@H]1CCOC1 | 6.25% |
| CC(C)CC(=O)Nc1n[nH]c2c1CN(C(=O)C1CCN(C)CC1)C2(C)C | 3.03% |
| O=C(O)CO.[NH2-].[NH2-].[Pt+2] | 124% |
| O=C(O)c1ccc2c(c1)nc(Nc1cccc(Cl)c1)c1ccncc12 | 84.5% |
| COc1cccc2c(NCc3ccccc3)nc(-n3c(N)nc4ccccc43)nc12 | 3.5% |
| CS(=O)(=O)N1CCN(Cc2cc3nc(-c4cccc5[nH]ncc45)nc(N4CCOCC4)c3s2)CC1 | 27.2% |
| COc1cc(Nc2ncc(F)c(Nc3ccc4c(n3)N(COP(=O)(O)O)C(=O)C(C)(C)O4)n2)cc(OC)c1OC | 56.3% |
| COc1ccc(-c2cc3c(C)nc(N)nc3n(C3CCC(OCCO)CC3)c2=O)cn1 (stereo not given) | 9.04% |
| COc1cc2c(Oc3ccc(NC(=O)C4(C(=O)Nc5ccc(F)cc5)CC4)cc3F)ccnc2cc1OCCCN1CCOCC1 | 10.2% |
| Cc1c(Cn2c(C)nc3c(C(=O)O)cc(N4CCOCC4)cc32)cccc1C(F)(F)F | 52.8% |
| Nc1ccccc1NC(=O)c1ccc(CNc2nccc(-c3cccnc3)n2)cc1 | 12.7% |
| CC1(C)O[C@@H]2C[C@@H]3[C@H]4C[C@@H](F)C5=CC(=O)C=C[C@]5(C)[C@@]4(F)[C@@H](O)C[C@]3(C)[C@]2(C(=O)CO)O1 | 45.3% |
| Cc1ccc(CN2CCNCC2)cc1NC(=O)CNc1ccc(F)c(F)c1 | 124% |
| CC(C)c1cc(C(=O)N2Cc3ccc(CN4CCN(C)CC4)cc3C2)c(O)cc1O | 29.3% |
| CN1CCC(CNc2ccc3ncc(-c4cccc(OC(F)(F)F)c4)n3n2)CC1 | 11.1% |
| Cc1nc(Nc2n[nH]c3c2CN(C(=O)N[C@H](CN(C)C)c2ccccc2)C3(C)C)c2sccc2n1 | 0.772% |
| C[C@@H]1CN(CC(=O)Nc2ccc3c(c2)Cc2cccc(-c4cc(=O)cc(N5CCOCC5)o4)c2S3)C[C@H](C)O1 | 11.9% |
